Experimental data from PubChem BioAssay (NCATS).
Several values for one entry are separate records, joined by “and”; a condition that tells them apart may be missing. Identical values can stand only once. Records with an inconclusive call do not appear. Unmarked numbers belong to inactive results. Activity calls are given as the source filed them. Calls come from the whole dose curve; as a rule, active = well fitted curve in the direction sought with a large enough effect; inconclusive = small, poorly fitted or top-dose-only effect, or another doubt; inactive = no such curve, though single readings can be large; an effect the other way counts as inactive or inconclusive.

Columns and labels:
HEK293 = assay: Cytotoxic Profiling of Annotated Libraries Using Quantitative High-Throughput Screening (AID 1296008); settings: Five cell lines viability, CellTiter-Glo ATP luminescence, 48-72 h; max response: stronger effect = lower value; note: nearly all actives have a fitted effect of over 60% in size
Procedure, shortened: (§1)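 Compounds were pin-transferred onto cells and incubated 48 or 72 hr at 37 degree Celsius, 95% humidity. CellTiter-Glo was added, plates sat 10 min at room temperature, then ATP-coupled luminescence was imaged as the viability read-out.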

HaCat = assay: as above; settings: Five cell lines viability, CellTiter-Glo ATP luminescence, 48-72 h; max response: stronger effect = lower value
Procedure, shortened: as §1

KB-3-1 = assay: as above; settings: Five cell lines viability, CellTiter-Glo ATP luminescence, 48-72 h; max response: stronger effect = lower value
Procedure, shortened: as §1

NIH3T3 = assay: as above; settings: Five cell lines viability, CellTiter-Glo ATP luminescence, 48-72 h; max response: stronger effect = lower value
Procedure, shortened: as §1

MCC-26 = assay: qHTS assay to identify novel small-molecules to repurpose for Merkel cell carcinoma treatment (AID 1296009); settings: MCC and control cell lines, CellTiter-Glo viability, 72 h; series mostly up to 46 µM; note: nearly all actives have a fitted effect of over 60% in size
Procedure, shortened: (§2)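 qHTS format: cells treated with library compounds in DMSO across 8 (NPC) or 11 (MIPE) concentrations. Readout after 72 hr at 37 degree celsius was CellTiter-Glo luminescence.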

MKL-1 = assay: as above; settings: MCC and control cell lines, CellTiter-Glo viability, 72 h; series mostly up to 46 µM
Procedure, shortened: as §2

MKL-2 = assay: as above; settings: MCC and control cell lines, CellTiter-Glo viability, 72 h; series mostly up to 46 µM
Procedure, shortened: as §2

UISO = assay: as above; settings: MCC and control cell lines, CellTiter-Glo viability, 72 h; series mostly up to 46 µM
Procedure, shortened: as §2

CASKI = assay: Primary qHTS to identify gynecologic anti-cancer compounds using libraries of approved drugs and bioactive compounds (AID 1345084); settings: Gynecologic cancer cell panel viability, ATPlite luminescence, 48 h; series mostly up to 57.5 µM; note: nearly all actives have a fitted effect of over 55% in size
Procedure, shortened: (§3)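 Cells, 1,000 per well, were allowed to settle for 16 h at 37 C before compound addition. Five concentrations were tested for 48 h, and viability was read by ATPlite luminescence after 15 min at room temperature.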

Es-2 = assay: as above; settings: Gynecologic cancer cell panel viability, ATPlite luminescence, 48 h; series mostly up to 57.5 µM
Procedure, shortened: as §3

HeLa = assay: as above; settings: Gynecologic cancer cell panel viability, ATPlite luminescence, 48 h; series mostly up to 57.5 µM
Procedure, shortened: as §3

Hek293T = assay: as above; settings: Gynecologic cancer cell panel viability, ATPlite luminescence, 48 h, control line for the selectivity index; series mostly up to 57.5 µM
Procedure, shortened: as §3

MCC-13 = assay: qHTS assay to identify novel small-molecules to repurpose for Merkel cell carcinoma treatment (AID 1296009); settings: MCC and control cell lines, CellTiter-Glo viability, 72 h; series mostly up to 46 µM; note: nearly all actives have a fitted effect of over 60% in size
Procedure, shortened: as §2

C33A = assay: Primary qHTS to identify gynecologic anti-cancer compounds using libraries of approved drugs and bioactive compounds (AID 1345084); settings: Gynecologic cancer cell panel viability, ATPlite luminescence, 48 h; series mostly up to 57.5 µM; note: nearly all actives have a fitted effect of over 55% in size
Procedure, shortened: as §3

WaGa = assay: qHTS assay to identify novel small-molecules to repurpose for Merkel cell carcinoma treatment (AID 1296009); settings: MCC and control cell lines, CellTiter-Glo viability, 72 h; series mostly up to 46 µM; note: nearly all actives have a fitted effect of over 60% in size
Procedure, shortened: as §2

JEG-3 = assay: Primary qHTS to identify gynecologic anti-cancer compounds using libraries of approved drugs and bioactive compounds (AID 1345084); settings: Gynecologic cancer cell panel viability, ATPlite luminescence, 48 h; series mostly up to 57.5 µM; note: nearly all actives have a fitted effect of over 55% in size
Procedure, shortened: as §3

CAOV3 = assay: as above; settings: Gynecologic cancer cell panel viability, ATPlite luminescence, 48 h; series mostly up to 57.5 µM
Procedure, shortened: as §3
% is set by controls: 0 for no effect and ±100 for the full control effect; potency is the fitted concentration of half-maximal effect.

Row | SMILES | Potency (HEK293) | Potency (HaCat) | Potency (KB-3-1) | Potency (NIH3T3) | Potency (MCC-26) | Potency (MKL-1) | Potency (MKL-2) | Potency (UISO) | Potency (CASKI) | Potency (Es-2) | Potency (HeLa) | Potency (Hek293T) | Potency (MCC-13) | Potency (C33A) | max response (HaCat) | Potency (WaGa) | Potency (JEG-3) | Potency (CAOV3) | max response (KB-3-1) | max response (NIH3T3)
1 | Cc1nc(Nc2n[nH]c3c2CN(C(=O)N[C@H](CN(C)C)c2ccccc2)C3(C)C)c2sccc2n1 | 20.9 nM (active) and 10.3 nM (active) | 7.43 µM (active) | 2.35 µM (active) and 2.06 µM (active) | 1.16 µM (active) | 14.8 µM (active) | 1.48 µM (active) | 2.64 µM (active) | 1.48 µM (active) | 7.94 µM (active) | 8.91 µM (active) | 8.91 µM (active) | 3.55 µM (active) | – | – | – | – | – | – | – | –
2 | CC(C)c1nn(-c2c(Cl)cccc2Cl)c2nc(Cc3ccc(OCCO)cc3)[nH]c(=O)c12 | 59 nM (active) and 36.6 nM (active) | 118 nM (active) and 231 nM (active) | 0.058 µM (active) | 93.5 nM (active) and 130 nM (active) | – | 0.132 µM (active) | 0.105 µM (active) | 0.105 µM (active) | 0.501 µM (active) | – | – | – | 0.105 µM (active) | 0.282 µM (active) | – | – | – | – | – | –
3 | Nc1nccc(Oc2ccc(NC(=O)c3c[nH]cc(-c4ccc(F)cc4)c3=O)cc2F)c1Cl | 11.8 µM (active) and 13 µM (active) | – | 23.5 µM (active) and 18.4 µM (active) | 16.6 µM (active) | – | 5.26 µM (active) | 14.8 µM (active) | 14.8 µM (active) | inactive | – | inactive | inactive | inactive | inactive | -25.3% | 2.35 µM (active) | inactive | – | – | –
4 | CC(C)(C)OC(=O)Nc1ccc(-c2cc(C(=O)NCCCCCCC(=O)NO)no2)cc1 | 7.43 µM (active) | 20.9 µM (active) | 8.33 µM (active) | 14.8 µM (active) | – | – | 2.96 µM (active) | 10.5 µM (active) | – | – | – | – | 11.8 µM (active) | – | – | 3.32 µM (active) | – | – | – | –
5 | CC[C@@H]1C(=O)N(C)c2cnc(Nc3ccc(C(=O)NC4CCN(C)CC4)cc3OC)nc2N1C1CCCC1 | 0.0166 µM (active) | 0.0332 µM (active) | 0.0083 µM (active) | 1.87 µM (active) | – | 0.0235 µM (active) | 3.32 µM (active) | – | – | – | – | – | 0.662 µM (active) | – | – | 4.69 µM (active) | – | – | – | –
6 | COc1cc(Nc2ncc(F)c(Nc3ccc4c(n3)N(COP(=O)(O)O)C(=O)C(C)(C)O4)n2)cc(OC)c1OC | 3.72 µM (active) and 7.31 µM (active) | 4.69 µM (active) and 4.61 µM (active) | 4.11 µM (active) | 2.06 µM (active) | – | inactive | inactive | inactive | 17.8 µM (active) | – | 3.55 µM (active) | – | inactive | – | – | inactive | – | 11.2 µM (active) | – | –
7 | C[C@]1(CO)CN(c2cc(C(=O)Nc3ccc4c(c3)-c3c(c(C(N)=O)nn3-c3ccc(F)cc3)CC4)c(Cl)cn2)C[C@@]1(C)CO | 4.69 µM (active) and 9.2 µM (active) | 13.2 µM (active) | – | – | – | – | – | 9.35 µM (active) | – | – | inactive | inactive | – | – | – | 18.7 µM (active) | inactive | inactive | -15.8% | -26%
8 | COc1cccc2nc(-c3cccs3)nc(NN3C(=O)C=C(C)C3=O)c12 | 418 nM (active) and 517 nM (active) | 23.5 µM (active) | 5.9 µM (active) and 10.3 µM (active) | 1.48 µM (active) and 820 nM (active) | – | – | 0.935 µM (active) | – | – | 2.51 µM (active) | – | 1.41 µM (active) | 2.64 µM (active) | 31.6 µM (active) | – | – | – | 15.8 µM (active) | – | –
9 | O=C(Nc1cn[nH]c1-c1nc2ccc(CN3CCOCC3)cc2[nH]1)NC1CC1 | 10.5 µM (active) and 3.66 µM (active) | 2.64 µM (active) and 231 nM (active) | 5.9 µM (active) and 4.11 µM (active) | 1.48 µM (active) and 1.84 µM (active) | – | – | 26.4 µM (active) | 8.33 µM (active) | 2 µM (active) | 14.1 µM (active) | – | 7.94 µM (active) | 0.935 µM (active) | 14.1 µM (active) | – | – | – | – | – | –
10 | Cc1cc(CN2CCN(c3c(Br)cnc4nc(-c5ccc(N6CCN(C)CC6)cc5)[nH]c34)CC2)no1 | 23.5 µM (active) and 9.2 µM (active) | 2.35 µM (active) | 18.7 µM (active) and 16.4 µM (active) | 13.2 µM (active) and 1.46 µM (active) | – | 3.32 µM (active) | 26.4 µM (active) | – | inactive | inactive | 1.58 µM (active) | inactive | – | inactive | – | – | inactive | – | – | –
11 | Cc1nc(N)ncc1-c1nc(N2CCOCC2)c2sc(C(C)(C)O)cc2n1 | 1.18 µM (active) and 1.3 µM (active) | 41.8 nM (active) and 130 nM (active) | 3.66 µM (active) | 1.87 µM (active) and 920 nM (active) | – | – | – | – | 0.501 µM (active) | – | – | 3.16 µM (active) | inactive | 1.78 µM (active) | – | – | – | – | – | –
12 | Cc1cc(Nc2nc(N[C@@H](C)c3ccc(F)cc3)c(C#N)cc2F)n[nH]1 | 2.64 µM (active) and 1.3 µM (active) | 2.59 µM (active) | 1.05 µM (active) and 731 nM (active) | 3.72 µM (active) and 4.11 µM (active) | 7.43 µM (active) | – | – | – | – | 14.1 µM (active) | 5.62 µM (active) | – | – | inactive | – | – | – | – | – | –
